PubChem BioAssay
The source made the active and inactive calls.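 How the source made its calls, unless noted: active means visual image review flags a hit and inhibition of aggregation exceeds 20%; inconclusive means visual hit but inhibition at or below 20%; inactive means no hit on visual image review.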

What was measured:
[1] = inhibitors of TNFa-induced NFkB p65 translocation, primary screen, imaging, HUVEC, MLSMR starter and 10KST1 sets (AID 438;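 active means inhibition above 20% together with a positive visual image hit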;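 further: compound added about 3h40 before a 20 min TNFalpha stimulation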;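 on inhibition: signal is the nuclear over cytoplasmic p65 intensity ratio per well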); settings: HUVEC TNFa-induced p65 nuclear translocation; cell count: measured here: nuclei count (cytotoxicity indicator), at 2.08 µM; inhibition: at 2 µM, stronger effect = higher value, 0% TNFa-plus-vehicle, 100% no-TNFa wells
[2] = inhibitors of mutant huntingtin aggregation, primary screen, imaging, exon1htt(103Q)mCFP cells, high-content imaging (AID 483); settings: exon1htt(103Q)mCFP cell line, aggregate imaging, at 2 µM; inhibition of aggregation: stronger effect = higher value; nuclei count: measured here: cell count, toxicity;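 further: compound exposure lasted 3 days before fixation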;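 on nuclei count: percent of the per-plate median nuclei count of sample wells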
[3] = inhibitors of E-selectin induction by TNFa, primary screen, imaging, HUVEC, immunofluorescence, MLSMR starter and 10KST1 sets (AID 487;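 active means visually confirmed hit in the image check and inhibition above 20%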;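 on inhibition: signal is fraction of cell area covered by stained E-selectin grains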;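 on nuclei count: 100% = median nuclei count of all wells on the same plate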); settings: HUVEC TNFalpha-induced E-selectin immunofluorescence imaging, at 2 µM; inhibition: stronger effect = higher value; nuclei count: measured here: cell number, toxicity
[4] = molecular target: Voltage-gated potassium channel subunit beta-2 (Rattus norvegicus) (UniProt P62483); test: KvBeta enzyme negative modulators, primary screen, biochemical, NADPH fluorescence (AID 622;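 active means fluorescence slope higher than the sample average by over 3 SD, cut at about -0.22 in these data, passing the limit was not always enough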;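 further: slope of raw intensity against log time taken from 70 to 1610 s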); settings: recombinant KvBeta, 4-cyanobenzaldehyde reduction, at 10 µM, stronger effect = higher value
[5] = molecular target: Voltage-gated potassium channel subunit beta-2 (Rattus norvegicus) (UniProt P62483); test: KvBeta positive modulators, primary screen, biochemical, NADPH fluorescence (AID 623;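 active means NADPH fluorescence slope more negative than the mean of all samples by about 3 SD, 99.7% confidence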;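 further: fluorescence intensity change per second fitted from 20 to 320 s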); settings: Recombinant KvBeta, NADPH fluorescence decrease slope, 10 min; at 10 µM; stronger effect = lower value
[6] = molecular target: Alpha-2C adrenergic receptor (Homo sapiens) (UniProt P18825); test: modulators of alpha2C/GIRK thallium flux, primary screen, cell-based, HEK293 alpha2C/GIRK1/2 (AID 624;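 active means fluorescence slope after compound addition differing from the mean of all screened samples at 99.7% confidence, in either direction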;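 further: slope of fluorescence ratio to pre-addition baseline per second over 15 to 24 s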); settings: thallium flux BTC fluorescence, at 10 µM, actives lie on both sides
[7] = inhibitors of Sendai virus-induced IRF3 signaling, primary screen, TLR/RLR signaling modifier project, cell-based, Sendai virus stimulus, luciferase, 10K MLSCN set (AID 602276;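 active means inhibition at or above 50% at 10 µM; inactive means inhibition below 50%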;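 further: firefly luciferase from ISG56 promoter only with Renilla not read in this screen; 0% = Sendai virus plus DMSO and 100% = medium plus DMSO without virus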); settings: HEK293 RL24 IRF3 luciferase reporter, at 10 µM, stronger effect = higher value
[8] = inhibitors of poly I:C-induced TLR3 signaling, primary screen, cell-based, poly I:C stimulus, luciferase, 10K MLSCN set (AID 602277;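 active means inhibition of the reporter signal at or above 50%; inactive means inhibition below 50%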); settings: HEK293-TLR3 RL24 IRF3 luciferase reporter, at 10 µM, stronger effect = higher value

Chain of Voltage-gated potassium channel subunit beta-2 (Rattus norvegicus) (P62483 whole entry, looked up): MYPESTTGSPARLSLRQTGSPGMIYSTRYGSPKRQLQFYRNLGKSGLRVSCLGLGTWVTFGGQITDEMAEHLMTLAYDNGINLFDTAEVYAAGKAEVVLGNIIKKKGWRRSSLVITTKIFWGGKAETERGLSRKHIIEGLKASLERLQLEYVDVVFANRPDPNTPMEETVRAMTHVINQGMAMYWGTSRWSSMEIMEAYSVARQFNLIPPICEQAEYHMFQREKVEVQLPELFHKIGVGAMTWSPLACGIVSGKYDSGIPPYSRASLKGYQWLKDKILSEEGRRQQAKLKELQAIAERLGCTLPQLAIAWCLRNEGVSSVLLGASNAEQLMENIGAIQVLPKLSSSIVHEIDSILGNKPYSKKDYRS
Chain of Alpha-2C adrenergic receptor (Homo sapiens) (P18825 whole entry, looked up): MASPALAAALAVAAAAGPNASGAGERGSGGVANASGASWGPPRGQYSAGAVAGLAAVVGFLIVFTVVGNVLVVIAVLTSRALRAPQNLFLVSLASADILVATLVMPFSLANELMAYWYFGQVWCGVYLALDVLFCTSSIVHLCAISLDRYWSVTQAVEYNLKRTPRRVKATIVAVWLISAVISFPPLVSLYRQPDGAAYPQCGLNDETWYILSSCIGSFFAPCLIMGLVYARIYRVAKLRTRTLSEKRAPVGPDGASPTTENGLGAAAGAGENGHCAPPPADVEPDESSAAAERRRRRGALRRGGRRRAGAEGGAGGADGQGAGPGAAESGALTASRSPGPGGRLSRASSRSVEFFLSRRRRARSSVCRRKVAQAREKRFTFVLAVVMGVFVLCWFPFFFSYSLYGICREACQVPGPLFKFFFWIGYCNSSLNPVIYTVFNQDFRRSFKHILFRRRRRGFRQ

Compound	cell count [1]	inhibition [1]	inhibition of aggregation [2]	nuclei count [2]	inhibition [3]	nuclei count [3]	fluorescence slope [4]	NADPH fluorescence slope [5]	slope [6]	inhibition [7]	inhibition [8]
CCOc1cc(NC(=O)c2ccco2)c(OCC)cc1NC(=O)CCc1ccc(OC)cc1	630	-0.7% (inactive)	-13.7% (inactive)	109%	23.6% (inactive)	102%	-0.513 (inactive)	-6.7e-06 (inactive)	0.00426 (inactive)	-0.546% (inactive)	-4.67% (inactive)
O=C(NCC1CCCO1)C1CCC(CNS(=O)(=O)c2ccccc2)CC1 (stereo unspecified)	341	8.1% (inactive)	-6% (inactive)	110%	-24.2% (inactive)	115%	-0.499 (inactive)	-4e-05 (inactive)	0.00661 (inactive)	7.1% (inactive)	10.8% (inactive)
CCOC(=O)c1nnn(CC(=O)Nc2cccc(F)c2)c1C(=O)OCC	581	-7.9% (inactive)	8.9% (inactive)	124%	-41.8% (inactive)	112%	-0.6 (inactive)	-1.1e-05 (inactive)	0.00821 (inactive)	3.63% (inactive)	12.6% (inactive)
Cc1ccc(NC(=O)CSc2nnc(-c3ccncc3)n2C)cc1C	822	-13.9% (inactive)	18.5% (inactive)	85%	-44.4% (inactive)	130%	-0.591 (inactive)	4.1e-06 (inactive)	0.00642 (inactive)	-15.3% (inactive)	-22.4% (inactive)
CCc1nc(C)ccc1OCC(=O)O	332	1% (inactive)	-30% (inactive)	89.2%	9.9% (inactive)	102%	-0.459 (inactive)	-6.3e-05 (inactive)	0.00578 (inactive)	-11.9% (inactive)	-14.7% (inactive)
CC1CN(c2nc3ccccc3nc2C(C#N)C(=O)NCc2ccc3c(c2)OCO3)CC(C)O1 (stereo unspecified)	340	4.7% (inactive)	11.1% (inactive)	83.9%	-24.9% (inactive)	81.7%	-0.347 (inactive)	-5.3e-05 (inactive)	0.00757 (inactive)	18.7% (inactive)	14.5% (inactive)
Cn1nnnc1SCC(=O)N1CCN(c2cccc(Cl)c2)CC1	360	-2.9% (inactive)	10.8% (inactive)	94.4%	-206% (inactive)	115%	-0.619 (inactive)	-2.9e-06 (inactive)	0.00492 (inactive)	7.81% (inactive)	11.3% (inactive)
Cc1cc(C(=O)NCCCc2ccccc2)no1	765	-8.2% (inactive)	0% (inactive)	105%	-58% (inactive)	120%	-0.358 (inactive)	-1.1e-05 (inactive)	0.00425 (inactive)	-11.5% (inactive)	-13.4% (inactive)
CSc1ccc(-c2nc(CSCC(=O)N3CCOCC3)c(C)o2)cc1	243	2.7% (inactive)	-6% (inactive)	89.5%	-16.1% (inactive)	101%	-0.523 (inactive)	-5.8e-05 (inactive)	0.00525 (inactive)	-23.3% (inactive)	-88.4% (inactive)
COc1ccc(-c2[nH]c(-c3cccc(OC)c3)nc2SCC(=O)NCc2ccco2)cc1	672	10.5% (inactive)	5.3% (inactive)	102%	-5.4% (inactive)	124%	-0.484 (inactive)	-1.7e-05 (inactive)	0.00547 (inactive)	10.3% (inactive)	4.41% (inactive)
Brc1ccccc1-c1nc(-c2ccccc2)no1	428	2.3% (inactive)	-23% (inactive)	94%	-25.4% (inactive)	114%	-0.45 (inactive)	2.8e-05 (inactive)	0.00389 (inactive)	-15.5% (inactive)	-39.8% (inactive)
CCOc1ccccc1CNC(=O)CCN1C(=O)COc2ccccc21	630	-1.8% (inactive)	-12.2% (inactive)	47.7%	-71.5% (inactive)	94.5%	-0.379 (inactive)	-2.3e-05 (inactive)	0.00611 (inactive)	12.2% (inactive)	2.75% (inactive)
Cc1ccc(NC(=O)c2ccccc2O)cc1	631	12.1% (inactive)	8% (inactive)	91.3%	-203% (inactive)	119%	-0.602 (inactive)	-5.6e-05 (inactive)	0.00651 (inactive)	-61.1% (inactive)	-73.1% (inactive)
CC1(C)CNC(=O)CC(C)(C)N1O	379	4% (inactive)	7.9% (inactive)	89.4%	-66.8% (inactive)	110%	-0.497 (inactive)	-6.2e-06 (inactive)	0.00315 (inactive)	-4.83% (inactive)	19.7% (inactive)
O=S(=O)(c1ccccc1)c1nc(-c2ccco2)oc1NCCCN1CCOCC1	548	0% (inactive)	-3% (inactive)	88.3%	-73.7% (inactive)	124%	-0.502 (inactive)	1.1e-05 (inactive)	0.0038 (inactive)	0.535% (inactive)	4.26% (inactive)
COc1cccc(NC(=O)c2ccco2)c1	596	5.6% (inactive)	7% (inactive)	93.3%	32.9% (inactive)	96.1%	-0.401 (inactive)	6.1e-06 (inactive)	0.00282 (inactive)	-31.2% (inactive)	-128% (inactive)
O=C(NCCC1=CCCCC1)c1cc2c(s1)CS(=O)(=O)C2	610	6% (inactive)	-19.3% (inactive)	102%	31% (inactive)	94.9%	-0.433 (inactive)	-0.000138 (inactive)	0.00559 (inactive)	-7.34% (inactive)	-9.88% (inactive)
c1ccc(Cn2nnnc2C(c2cccs2)N2CCSCC2)cc1 (stereo unspecified)	482	-10.4% (inactive)	-0.3% (inactive)	110%	-56.7% (inactive)	95.9%	-0.514 (inactive)	-6.4e-05 (inactive)	0.00524 (inactive)	-6.43% (inactive)	14.3% (inactive)
O=C(COC(=O)C1CC2C=CC1C2)Nc1ccc2c(c1)OC(F)(F)O2 (stereo unspecified)	434	9.3% (inactive)	13.3% (inactive)	89.2%	11.1% (inactive)	91.8%	-0.437 (inactive)	-6.4e-05 (inactive)	0.00772 (inactive)	15.9% (inactive)	20.1% (inactive)
CCc1nc2scc(-c3ccccc3)c2c(=O)n1N	414	10.9% (inactive)	0% (inactive)	98.5%	-361% (inactive)	142%	-0.437 (inactive)	6.4e-05 (inactive)	0.00592 (inactive)	-8.38% (inactive)	-30.6% (inactive)
O=C(O)CCNc1nc(-c2ccccc2)nc2ccccc12	619	-7.6% (inactive)	-14.3% (inactive)	103%	-28.1% (inactive)	127%	-0.579 (inactive)	3e-05 (inactive)	0.00675 (inactive)	-3.96% (inactive)	7.69% (inactive)
CCc1cc2c(CN3CCN(CCO)CC3)cc(=O)oc2cc1O	396	1.3% (inactive)	-12.5% (inactive)	102%	-34.5% (inactive)	60.8%	-0.0121 (active)	1.7e-06 (inactive)	0.00408 (inactive)	17.8% (inactive)	27% (inactive)
CCOc1cc(C(=O)N(C)Cc2cc3cc(OC)ccc3[nH]c2=O)cc(OCC)c1OCC	394	4% (inactive)	18.6% (inactive)	83.8%	-174% (inactive)	211%	-0.207 (inactive)	-1.5e-05 (inactive)	0.00515 (inactive)	15.8% (inactive)	18.6% (inactive)
CC1Cc2nc(SCC(=O)Nc3ccc(F)cc3F)n(C)c(=O)c2S1 (stereo unspecified)	366	-0.6% (inactive)	-7.8% (inactive)	104%	0.8% (inactive)	113%	-0.587 (inactive)	-3.7e-05 (inactive)	0.00486 (inactive)	15.3% (inactive)	11.8% (inactive)
O=S1(=O)CC(N2CCCCC2)C(N2CCCCC2)C1 (stereo unspecified)	394	3.6% (inactive)	0.2% (inactive)	110%	-31.5% (inactive)	107%	-0.587 (inactive)	-1.5e-05 (inactive)	0.00686 (inactive)	15.3% (inactive)	32.7% (inactive)
CCOC(=O)Nc1c(O)ccc2oc(C)c(-c3ccccc3)c12	271	-6.4% (inactive)	-22% (inactive)	104%	-63.2% (inactive)	106%	-0.5 (inactive)	-0.000121 (inactive)	0.0037 (inactive)	18.3% (inactive)	28.6% (inactive)
